The text below walks through data of PubChem BioAssay (NCATS).

Records with an inconclusive call do not appear. Entries that show only a call come without a potency. Unmarked numbers belong to inactive results. Calls of active or inactive are those of the source. Calls follow the shape of the dose curve; as a rule, active = well fitted curve in the direction sought with a large enough effect; inconclusive = small, poorly fitted or top-dose-only effect, or another doubt; inactive = no such curve, though single readings can be large; an effect the other way counts as inactive or inconclusive.

Test system in the first experiment: not listed separately
In words: P-glycoprotein substrates identified in KB-8-5-11 adenocarcinoma cell line, qHTS therapeutic library screen (AID 1346987). Also: nearly all actives have a fitted effect of over 65% in size. To be noted: KB-8-5-11 (P-gp overexpressing) viability, CellTiter-Glo, 72 h; series mostly up to 44.5 µM. The procedure, abridged:
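KB-8-5-11: colchicine-selected sub-line of KB-3-1 over-expressing P-gp; assay medium lacked colchicine. 72 h drug exposure at 37 degree C, CellTiter-Glo.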
A general note: qHTS replaces the single test concentration by a dilution series.
As for `CCc1cccc2c3c([nH]c12)[C@@](CC)(CC(=O)O)OCC3`, the Potency result was “inactive”. For the molecule `COC(=O)C1=CO[C@@H](O[C@@H]2O[C@H](CO[C@@H]3O[C@H](CO)[C@@H](O)[C@H](O)[C@H]3O)[C@@H](O)[C@H](O)[C@H]2O)[C@@H]2C(CO)=CC[C@H]12`, the Potency entry was “inactive”. Turning to `CC(C)C1NC(=O)C2CCCN2C1=O` (configuration not stated), the Potency entry was “inactive”. Consider `COc1cnc(-n2cnc(C)n2)c2[nH]cc(C(=O)C(=O)N3CCN(C(=O)c4ccccc4)CC3)c12`, for which the Potency entry was “inactive”. As to `CC1(C)CC[C@]2(C(=O)O[C@@H]3O[C@H](CO)[C@@H](O)[C@H](O)[C@H]3O)CC[C@]3(C)C(=CCC4[C@@]5(C)CC[C@H](OC6OC(C(=O)O)C(OC7OC(CO)C(O)C(O)C7O)C(O)C6O)C(C)(C)C5CC[C@]43C)C2C1` (some centres not stated), the activity change, negative = cytotoxicity was 9.04% [at 9.29 µM]. Regarding `C=CC1(C)CC2CCC3C(C)(C(=O)O)CCCC3(C)C2=CC1=O` (configuration not stated), the Potency entry is “inactive”. Regarding `O=C(O)/C=C/c1ccc2occc2c1O[C@@H]1O[C@H](CO)[C@@H](O)[C@H](O)[C@H]1O`, the Potency entry was “inactive”. With `C[C@@H]1O[C@@H](O[C@H]2[C@H](O)[C@@H](O)[C@H](OC[C@H]3O[C@@H](OC(=O)[C@]45CCC(C)(C)C[C@H]4C4=CCC6[C@@]7(C)C[C@@H](O)[C@H](O)[C@@](C)(CO)C7[C@H](O)C[C@@]6(C)[C@]4(C)CC5)[C@H](O)[C@@H](O)[C@@H]3O)O[C@@H]2CO)[C@H](O)[C@H](O)[C@H]1O` (some centres not stated), the outcome is “inactive [at 9.29 µM]”. Turning to `O=C(NCCN1CCCC1)c1cc(-c2ccc(CN3CCOCC3)cc2)nc2ccc(F)cc12`, the Potency entry was “inactive”.

As for `COC(=O)C1=CO[C@@H](O[C@@H]2O[C@H](CO)[C@@H](O)[C@H](O)[C@H]2O)[C@@H]2[C@@H](CO)[C@@H](O)C(O)[C@H]12` (some centres not stated), the Potency result was “inactive”.

With `C/C(=C\C(=O)C[C@@]12C(=O)O[C@]3(C)CC[C@H]1C[C@H]23)C(N)=O`, the Potency result is “inactive”. As for `C=C1[C@@H]2CC[C@@]3(C)[C@H](c4ccoc4)OC(=O)C[C@]13O[C@H]1CC(=O)C(C)(C)[C@H](C(O)C(=O)OC)[C@]12C` (some centres not stated), the Potency result was “inactive”. As for `COc1ccc(/C=C/C(N)=O)cc1OC`, the Potency entry was “inactive”. On the same count and under the same terms, in the case of `Cc1cc(CO)c(O)c(C(=O)CC2CC(=O)NC(=O)C2)c1` it was “inactive”.

In a further experiment the test system is Zika virus NS2B-NS3 protease (unlinked complex). In words: Primary screen GU Rhodamine qHTS for Zika virus inhibitors: Unlinked NS2B-NS3 protease assay (AID 1347159). Also: nearly all actives have a fitted effect of over 60% in size. Also: potency is read from the fitted curve at half-maximal effect. The following applies: Recombinant ZIKV NS2B-NS3 protease, Rhodamine110 substrate fluorescence; series mostly up to 107 µM. The procedure, abridged:
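Noncovalent NS2B hydrophilic domain/NS3 protease complex (25 nM final) in 10 mM Tris-HCl pH 8.0, 0.01% Tween 20, preincubated 15 min with compounds (up to 114 microM), then 1.5 microM Rhodamine110 substrate. Fluorescence change over 15 min fitted to 4-parameter Hill.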
For `CC(=O)OC1C(CO)OC(O[C@H]2[C@H](OC(=O)[C@]34CCC(C)(C)C[C@H]3C3=CCC5[C@@]6(C)CC[C@H](O[C@@H]7O[C@H](C(=O)O)[C@@H](O)[C@H](O[C@@H]8OC[C@@H](O)[C@H](O)[C@H]8O)[C@H]7O[C@@H]7O[C@H](CO)[C@H](O)[C@H](O)[C@H]7O)[C@@](C)(C=O)C6CC[C@@]5(C)[C@]3(C)C[C@H]4O)O[C@H](C)[C@H](OC3OC(C)C(OC4OCC(O)C(O)C4O)C(O)C3O)[C@@H]2O)C(O)C1O` (some centres not stated), the activity change, negative = inhibition is 21.3% [at 19.1 µM]. Consider `COc1cc(C)c(C(=O)O[C@@H]2[C@H](O)[C@@H](CO)O[C@H]2n2ccc(=O)[nH]c2=O)c(OC)c1`, for which the Potency entry was “inactive”. As to `Cc1noc2c1-c1ccccc1C(c1ccc(Cl)cc1)=N[C@H]2CC(N)=O`, the Potency entry was “inactive”.

Turning to `O=C(O[C@@H]1O[C@H](CO)[C@@H](O)[C@H](O)[C@H]1O)c1ccccc1`, the Potency entry is “inactive”. Turning to `COc1ccnc2[nH]cc(C(=O)C(=O)N3CCN(C(=O)c4ccccc4)CC3C)c12` (configuration not stated), the Potency result is “inactive”. Still for that read-out and setting: in the case of `CC(=O)c1ccc(O[C@@H]2OC[C@@H](O)[C@H](O)[C@H]2O[C@]2(CO)O[C@H](CO)[C@@H](O)[C@@H]2O)c(O)c1` it was “inactive”; in that of `CC(C)=CCC/C(C)=C/CO[C@@H]1O[C@H](CO[C@@H]2O[C@@H](CO)[C@H](O)[C@H]2O)[C@@H](O)[C@H](O)[C@H]1O`, “inactive”. In the case of `Cc1occc(=O)c1O[C@@H]1O[C@H](CO[C@@H]2OC[C@](O)(CO)[C@H]2O)[C@@H](O)[C@H](O)[C@H]1O`, the Potency entry is “inactive”. Regarding `C=C1CCC2(OC1)OC1CC3C4CC=C5CC(O)CC(O[C@@H]6OC[C@H](OC(=O)C(O)C(C)CC)[C@H](O)[C@H]6O[C@@H]6O[C@@H](C)[C@H](O)[C@@H](O)[C@H]6O)C5(C)C4CCC3(C)C1C2C` (some centres not stated), the Potency entry was “inactive”.

For `C=CC(C)(C)C12Nc3c(ccc4c3OC(C)(C)C=C4)C1(O)CC1C(=O)N3CCCC3C(=O)N12` (configuration not stated), the Potency entry was “inactive”. Take `C/C=C/C=C/[C@@H]1O[C@](O)([C@H](CC)C(=O)NC/C=C/C=C(\C)[C@@H](OC)[C@@H](C)[C@@H]2O[C@H](/C=C/C=C/C=C(\C)C(=O)c3c(O)ccn(C)c3=O)[C@H](O)[C@@H]2O)[C@H](O)[C@H](O)C1(C)C`: the Potency entry was “inactive”. As to `CC1=C2CC(C)(C)CC2C(O)C2=C(C1)C(=O)OC2O` (configuration not stated), the Potency result was “inactive”. For the molecule `C=CC(C)(O)CC/C=C(\C)C(=O)O[C@@H]1[C@@H](O)[C@H](OC(C)(C=C)CC/C=C(\C)C(=O)O[C@@H]2O[C@H](CO)[C@@H](O)[C@H](O)[C@H]2O)O[C@H](CO)[C@H]1OC(=O)/C(C)=C/CCC(C)(O)C=C` (some centres not stated), the Potency result was “inactive”. Still for that read-out and setting: as for `C[C@@H]1O[C@@H](O[C@@H]2[C@@H](O)[C@H](O[C@H]3[C@H](O[C@H]4CC[C@@]5(C)C(CC[C@]6(C)C5CC=C5[C@@H]7CC(C)(C)CC[C@]7(C(=O)O[C@@H]7O[C@H](CO)[C@@H](O)[C@H](O)[C@H]7O)CC[C@]56C)C4(C)C)O[C@H](C(=O)O)[C@@H](O)[C@@H]3O)OC[C@H]2O)[C@H](O)[C@H](O)[C@H]1O` (some centres not stated), the entry is “inactive”; as for `C=C(CO)C(=O)O[C@H]1C[C@@]23O[C@@H]2CC/C(=C/[C@H]2OC(=O)C(=C)[C@H]12)CO[C@H]3O`, “inactive”; as for `CC1=CC(=O)C2C(C)(C)CCC[C@]2(C)[C@H]1CC[C@H](C)CC(=O)O` (some centres not stated), “inactive”.

For the molecule `CC1CCCCCCCc2cc(O)cc(O)c2C(=O)O1` (configuration not stated), the Potency was 39.8 µM (active). Same read-out and setting: as for `CC(=C\C(C)O)/C=C(\C)C(=O)CC1CC(CC(N)=O)CC(=O)O1` (configuration not stated), the entry is “inactive”; as for `C/C=C(\C)C(=O)OCC1OC(OCC2OC(OC3(CO)OC(CO)C(O)C3O)C(O)C(O)C2O)C(O)C(O)C1O` (configuration not stated), “inactive”; as for `CC(CCc1ccc(O)cc1)O[C@@H]1O[C@H](CO[C@@H]2OC(CO)[C@H](O)[C@H]2O)[C@@H](O)[C@H](O)[C@H]1O` (some centres not stated), “inactive”. With `CC12CC(O)C(O)C=C1c1cc(O)cc(O)c1C(=O)O2` (configuration not stated), the Potency entry is “inactive”.

On to `CC1(C)C[C@H](O)C[C@@]2(C)[C@H]1[C@H](O)C=C1COC(=O)[C@@]12O`, for which the Potency entry is “inactive”. For `C[C@@]12CC3(S(=O)(=O)O)OC(O1)[C@]1(COC(=O)c4ccccc4)[C@H]3C[C@]21O[C@@H]1O[C@H](CO)[C@@H](O)[C@H](O)[C@H]1O`, the Potency result was “inactive”. On the same count and under the same terms, in the case of `COc1cc(/C=C/C(=O)O[C@H]2[C@@H]3C=CO[C@@H](O[C@@H]4O[C@H](CO)[C@@H](O)[C@H](O)[C@H]4O)[C@@H]3[C@@]3(CO)O[C@@H]23)ccc1O` it was “inactive”; in that of `CCc1cccc2c3c([nH]c12)[C@@](CC)(CC(=O)O)OCC3`, “inactive”. As to `COC(=O)C1=CO[C@@H](O[C@@H]2O[C@H](CO[C@@H]3O[C@H](CO)[C@@H](O)[C@H](O)[C@H]3O)[C@@H](O)[C@H](O)[C@H]2O)[C@@H]2C(CO)=CC[C@H]12`, the Potency entry is “inactive”. Same read-out and setting: as for `CC(C)C1NC(=O)C2CCCN2C1=O` (configuration not stated), the entry is “inactive”. `COc1cnc(-n2cnc(C)n2)c2[nH]cc(C(=O)C(=O)N3CCN(C(=O)c4ccccc4)CC3)c12`: the Potency result is “inactive”. As to `CC1(C)CC[C@]2(C(=O)O[C@@H]3O[C@H](CO)[C@@H](O)[C@H](O)[C@H]3O)CC[C@]3(C)C(=CCC4[C@@]5(C)CC[C@H](OC6OC(C(=O)O)C(OC7OC(CO)C(O)C(O)C7O)C(O)C6O)C(C)(C)C5CC[C@]43C)C2C1` (some centres not stated), the Potency result was “inactive”.

For the molecule `C=CC1(C)CC2CCC3C(C)(C(=O)O)CCCC3(C)C2=CC1=O` (configuration not stated), the Potency entry is “inactive”.

`O=C(O)/C=C/c1ccc2occc2c1O[C@@H]1O[C@H](CO)[C@@H](O)[C@H](O)[C@H]1O`: the Potency result was “inactive”. In the case of `C[C@@H]1O[C@@H](O[C@H]2[C@H](O)[C@@H](O)[C@H](OC[C@H]3O[C@@H](OC(=O)[C@]45CCC(C)(C)C[C@H]4C4=CCC6[C@@]7(C)C[C@@H](O)[C@H](O)[C@@](C)(CO)C7[C@H](O)C[C@@]6(C)[C@]4(C)CC5)[C@H](O)[C@@H](O)[C@@H]3O)O[C@@H]2CO)[C@H](O)[C@H](O)[C@H]1O` (some centres not stated), the Potency entry is “inactive”. Take `O=C(NCCN1CCCC1)c1cc(-c2ccc(CN3CCOCC3)cc2)nc2ccc(F)cc12`: the Potency result is “inactive”.

Take `COC(=O)C1=CO[C@@H](O[C@@H]2O[C@H](CO)[C@@H](O)[C@H](O)[C@H]2O)[C@@H]2[C@@H](CO)[C@@H](O)C(O)[C@H]12` (some centres not stated): the Potency entry was “inactive”. Take `C/C(=C\C(=O)C[C@@]12C(=O)O[C@]3(C)CC[C@H]1C[C@H]23)C(N)=O`: the Potency entry is “inactive”. The same measure, in the same setting: as for `C=C1[C@@H]2CC[C@@]3(C)[C@H](c4ccoc4)OC(=O)C[C@]13O[C@H]1CC(=O)C(C)(C)[C@H](C(O)C(=O)OC)[C@]12C` (some centres not stated), the entry is “inactive”; as for `COc1ccc(/C=C/C(N)=O)cc1OC`, “inactive”. On the same count and under the same terms, as for `Cc1cc(CO)c(O)c(C(=O)CC2CC(=O)NC(=O)C2)c1`, the entry is “inactive”.
